From PubChem BioAssay (EPA / NIEHS)
Some structures have more than one record in an assay (separate samples or runs), and their calls can disagree. Calls of active or inactive are those of the source. Rule for the calls: active = hit-call score of the fitted dose curve at least 0.9, where 1 is the maximum; inactive = score below 0.9.

Assay: ATG_TCF_b_cat_CIS: Attagene CIS-FACTORIAL HepG2 Assay for human T-Cell-Factor with beta-catenin (TCF/b-cat) (AID 2282965)
Conditions: HepG2 TCF/beta-catenin cis-reporter transcription, actives raise or lower the signal
Method: ATG_CIS is a cell-based, multiplexed-readout assay that uses HepG2, a human liver cell line, with measurements taken at 24 hours after chemical dosing in a 24-well plate.ATG_TCF_b_cat_CIS is one of 52 assay component(s) measured or calculated from the ATG_CIS assay. It is designed to make measurements of mRNA induction, a form of inducible reporter, as detected with fluorescence intensity signals by Reverse transcription polymerase chain reaction (RT-PCR) and Capillary electrophoresis technology.Data from the assay component ATG_TCF_b_cat_CIS was analyzed into 1 assay endpoint. This assay endpoint, ATG_TCF_b_cat_CIS, was analyzed with bidirectional fitting relative to DMSO as the negative control and baseline of activity. Using a type of inducible reporter, measures of mRNA for gain or loss-of-signal activity can be used to understand the reporter gene at the transcription factor-level as they relate to the gene TCF7 and TCF7L2 and LEF1 and TCF7L1. Furthermore, this assay endpoint can be referred to as a primary readout, because this assay has produced multiple assay endpoints where this one serves a reporter gene function. To generalize the intended target to other relatable targets, this assay endpoint is annotated to the dna binding intended target family, where the subfamily is HMG box protein.
Human liver HepG2 cells are transiently transfected with multiple reporter transcription units (MRTUs) in 6-well plates using FuGene 6 reagent (Roche; 3 ml FuGene/1 mg DNA). The MRTU constructs are regulated by a cis-regulating element (promoter). […] A major difference between the CIS and TRANS system is that in CIS activities of endogenous TFs are measured, whereas the TRANS assay evaluates changes in activities of exogenous, chimeric NR-Gal4 proteins. […] At the end of 24 hour incubation, total RNA was isolated using TriZol reagent (Invitrogen). The isolated RNA is then reverse-transcribed using oligo(dT) primer and Mo-MLV reverse transcriptase (Invitrogen) with DNAse I (Ambion) treatment for 30 min. The one-tenth of the produced cDNA was amplified by PCR using Taq DNA polymerase (Invitrogen) and two reporter sequence-specific primers. The PCR products were fluorescently labeled by primer extension with 6-arboxyfluorescein (6-FAM) 5'-labeled reporter sequence-specific primer (2 min at 95 C, 20 s at 68 C and 10 min at 72 C) and these products were digested with 5U of HpaI (New England Biolabs) for 2h at 37 C. The fragments were purified using Qiaquick PCR columns (Qiagen), analyzed on an ABI 3130xL genetic analyzer (Applied Biosystems) with peak positions identified by using a set of X-rhodamine (ROX)-labeled MapMarker1000 molecular weight standards (BioVentures). The raw capillary electrophoresis data was processed using Attagraph software (Attagene).

Row | Compound | outcome | AC50
1 | Cc1cc(N=Nc2ccccc2C)ccc1N | inactive | 
2 | O=C(Oc1ccc(Br)cc1)N1CCN2CCC1CC2 |  | 43.3 µM (active)
3 | CC(C)(O)c1cnn2c(-c3ccc(F)c(-c4c(F)cccc4C#N)c3)cnc2n1 |  | 8.97 µM (active)
4 | CC(C)(OOC(C)(C)c1ccccc1)c1ccccc1 | inactive | 
5 | Oc1ccccc1Cl | inactive | 
6 | CCNS(=O)(=O)C(F)(F)C(F)(F)C(F)(F)C(F)(F)C(F)(F)C(F)(F)C(F)(F)C(F)(F)F | inactive | 169 µM (active)
7 | O=P(OCCCl)(OCCCl)OCCCl | inactive | 
8 | O=[N+]([O-])C(Br)(CO)CO |  | 100 µM (active)
9 | O=Cc1ccco1 | inactive | 
10 | Clc1ccc(Cl)c(Cl)c1 | inactive | 
11 | COC(=O)Nc1nc2ccccc2[nH]1 | inactive | 
12 | CCCCCCCCn1sccc1=O |  | 15.6 µM (active)
13 | Cn1cc(-c2ccccc2)c(=O)c(-c2cccc(C(F)(F)F)c2)c1 |  | 100 µM (active)
14 | N#CC(Br)(Br)C(N)=O |  | 165 µM (active)
15 | O=C1CCCO1 | inactive | 
16 | Clc1ccc(C(c2ccc(Cl)cc2)C(Cl)(Cl)Cl)cc1 | inactive | 
17 | c1ccc(N=Nc2ccccc2)cc1 | inactive | 
18 | CN(C)c1ccccc1 | inactive | 
19 | N#CC(Br)Br | inactive | 
20 | Clc1ccccc1Cl | inactive | 

Row | Compound | outcome | AC50
21 | [O-][Cl+]O | inactive | 
22 | CC(C)N(Cc1ccccc1)C(=O)C(C)(C)C | inactive | 
23 | CC(O)CCO (stereo not given) | inactive | 
24 | CCCCCCCCOC(=O)c1ccc(C(=O)OCCCCCCCC)c(C(=O)OCCCCCCCC)c1 | inactive | 
25 | CCCSC(=O)N(CCC)CCC | inactive | 
26 | Nc1ccc(Oc2ccc(N)cc2)cc1 | inactive | 
27 | OCCCl | inactive | 
28 | CC(C)(C)OOC(=O)c1ccccc1 | inactive | 
29 | CCC[CH2][Sn]([Cl])([CH2]CCC)[CH2]CCC |  | 0.591 µM (active)
30 | Nc1ccc(N=Nc2ccccc2)cc1 |  | 27.4 µM (active)
31 | O=C(N[C@H](c1ccccc1)[C@@H]1CN2CCC1CC2)c1c(Cl)ccc(C(F)(F)F)c1Cl | inactive | 
32 | CCN(CC)CCO | inactive | 
33 | CCOC(=O)[C@]1(c2ccccc2)Oc2ccccc2[C@@H]1N | inactive | 
34 | Clc1ccc(C(c2ccc(Cl)cc2)C(Cl)Cl)cc1 | inactive | 
35 | OCCOCCO | inactive | 
36 | Nc1ccc([N+](=O)[O-])cc1 | inactive | 
37 | CC(C)COC(=O)c1ccccc1C(=O)OCC(C)C | inactive | 
38 | CN(C)C(=O)Nc1ccc(Cl)cc1 | inactive | 
39 | CCOc1cccc(C2(N3CCN(c4ccccc4)CC3)CCC(C)CC2)c1 (stereo not given) | inactive | 
